{
  "source": "PubChem BioAssay (NCI)",
  "note": "This is part of a sample that, as a whole, favours compounds with a hit. Of some 79,000 tested, about 15% had one in any assay. Unmarked numbers belong to inactive results. Activity calls are given as the source filed them. Cut-off read from the data, not from the text of the source: active = growth inhibition above about 70%; inactive = the rest.",
  "data": [
    {"test": "NCI Yeast Anticancer Drug Screen. Data for the bub3 strain (AID 167)", "settings": "S. cerevisiae bub3 mutant strain, at 50.0 µM, active compounds read high", "procedure,_shortened": "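Growth of a checkpoint-deficient yeast mutant is measured after compound exposure. Values represent inhibition relative to vehicle.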", "values": [
      {"smiles": "Cc1cccc(C(C)C)c1NC(=O)/C(Cc1c([N+](=O)[O-])cccc1[N+](=O)[O-])=N/NC(=O)CC#N", "growth inhibition": "-23.2%"},
      {"smiles": "NC1CC(=O)C(CC2C(=O)CC(N)CC2=O)C(=O)C1", "note": "(stereo not given)", "growth inhibition": "-1.15%"},
      {"smiles": "CC(C)c1ccc(/C=C2\\CCC/C(=C\\c3ccc(C(C)C)cc3)C2=O)cc1", "growth inhibition": "-20.4%"},
      {"smiles": "COc1cc(OC)c(OC)cc1/C=C/c1cc[n+](C)c2ccccc12", "growth inhibition": "4.95%"},
      {"smiles": "O=C(NO)c1c(F)c(F)c(C(=O)NO)c(F)c1F", "growth inhibition": "9.65%"},
      {"smiles": "COc1cc(/C=N/N=C(\\N)NO)cc(Cl)c1O", "growth inhibition": "-8%"},
      {"smiles": "[N-]=[N+]=NC(=O)c1cccc2c1Cc1ccccc1-2", "growth inhibition": "-11.5%"},
      {"smiles": "O=[S@]1Nc2cc(N=Nc3ccccc3)ccc2S1", "growth inhibition": "-5.05%"},
      {"smiles": "Nc1ccc2c(c1)Cc1c-2cc(Br)c(N)c1Br", "growth inhibition": "1.9%"},
      {"smiles": "N#C/C(=C\\c1ccccn1)c1ccc(Cl)cc1", "growth inhibition": "17.3%"},
      {"smiles": "CC1(C)C2CCC(I)(C2)C1I", "note": "(stereo not given)", "growth inhibition": "1.55%"},
      {"smiles": "CC1=Nc2ccccc2NC2(C1)C(C1COC(C)(C)O1)OC1OC(C)(C)OC12", "note": "(stereo not given)", "growth inhibition": "2.1%"},
      {"smiles": "COc1ccccc1NC(=O)C1=C(C)NC(C)=C(C(=O)Nc2ccccc2OC)C1c1c(Cl)cccc1Cl", "growth inhibition": "0.2%"},
      {"smiles": "CN(C)CCOC(=O)COc1ccc(Cl)cc1", "growth inhibition": "28.9%"},
      {"smiles": "Cc1ccc(C(C)(O)C2CC2)cc1", "note": "(stereo not given)", "growth inhibition": "-35.8%"},
      {"smiles": "CCCCCCCCCCCCCCCCCCCOc1ccc(OCCCCCCCCCC)cc1", "growth inhibition": "0.2%"},
      {"smiles": "COC(C)C(NC=O)C(=O)O", "note": "(stereo not given)", "growth inhibition": "9.95%"},
      {"smiles": "Nc1cc(Cl)c(I)c(Cl)c1", "growth inhibition": "-2.15%"},
      {"smiles": "O=C1N=C2SC(=S)NC(=S)N2NC12c1ccccc1-c1ccccc12", "growth inhibition": "16.4%"},
      {"smiles": "CC1C(=O)CCC2C1(C)CCC1C2(C)CCC2(C)C3CC(C)(C)CCC3(C)CCC12C", "note": "(stereo not given)", "growth inhibition": "22.9%"},
      {"smiles": "O=C(/C=C/c1ccc(Cl)c(Cl)c1)c1ccc2ccccc2c1", "growth inhibition": "11.2%"},
      {"smiles": "CC(=O)CC(=O)CC(C)C.CC(=O)CC(=O)CC(C)C.[Cu]", "growth inhibition": "-3.2%"},
      {"smiles": "C/C=C1\\CN2CCc3c([nH]c4ccccc34)C2C=C1CCO", "note": "(stereo not given)", "growth inhibition": "-41.1%"},
      {"smiles": "C=CCCCC(C#N)c1ccc2c(c1)OCO2", "note": "(stereo not given)", "growth inhibition": "-40.6%"},
      {"smiles": "C[N+](C)(C)C1CC([N+](C)(C)C)C2c3ccccc3C21", "note": "(stereo not given)", "growth inhibition": "-3.35%"},
      {"smiles": "COc1cc(C(=O)O)cc(O)c1OC", "growth inhibition": "2.4%"},
      {"smiles": "CC(O)CN(CC(C)O)c1ccc2c(c1)Cc1ccccc1-2", "note": "(stereo not given)", "growth inhibition": "36%"},
      {"smiles": "CCCNS(C)(=O)=O", "growth inhibition": "11.1%"},
      {"smiles": "CC1(c2ccncc2)NC(=O)NC1=O", "note": "(stereo not given)", "growth inhibition": "-5.8%"},
      {"smiles": "CC1=C(C)CC2(CC1)C(=O)C1(CCC(C)=C(C)C1)C2=O", "note": "(stereo not given)", "growth inhibition": "17%"},
      {"smiles": "CC1CCOCO1", "note": "(stereo not given)", "growth inhibition": "13.1%"},
      {"smiles": "O=C(Nc1ccccc1)C1CC2C=CC1C2", "note": "(stereo not given)", "growth inhibition": "-7.3%"},
      {"smiles": "CC1(C)OCC2OC(n3cnc4c(N)nc(Cl)nc43)C(OS(C)(=O)=O)C2O1", "note": "(stereo not given)", "growth inhibition": "4.15%"},
      {"smiles": "CC1(C)CC[C@]2(C(=O)O)[C@H](O)C[C@]3(C)C(=CC[C@@H]4[C@@]5(C)CC[C@H](OC6OC(C(=O)O)C(O)C(O)C6O)C(C)(C)[C@@H]5CC[C@]43C)[C@@H]2C1", "note": "(stereo not given in full)", "growth inhibition": "93.9% (active)"},
      {"smiles": "O=C(NO)/C(CC(=O)c1ccc(O)cc1)=N\\O", "growth inhibition": "-3.7%"},
      {"smiles": "N#CC(C#N)=CNC(=S)Nc1ccc(Cl)c(Cl)c1", "growth inhibition": "36%"},
      {"smiles": "CC(NC(=O)C(N)CC(=O)O)C(=O)OC12CC3CC(CC(C3)C1)C2", "note": "(stereo not given)", "growth inhibition": "12.7%"},
      {"smiles": "CCOC(=O)C(CC(Nc1ccccc1)(c1ccccc1)c1ccccc1)c1ccccc1", "note": "(stereo not given)", "growth inhibition": "-3.45%"},
      {"smiles": "Cc1cc(N(CCC#N)CCC#N)ccc1/C=C1N=C(/C=C\\c2ccccc2)OC\\1=O", "growth inhibition": "10.3%"},
      {"smiles": "COc1ccc(OC)c(NC(=O)CCCC(=O)C(C#N)c2ccccc2C)c1", "note": "(stereo not given)", "growth inhibition": "0.2%"}
    ]},
    {"test": "NCI Yeast Anticancer Drug Screen. Data for the mlh1 rad18 strain (AID 175)", "settings": "S. cerevisiae mlh1 rad18 strain growth inhibition; at 50.0 µM; active compounds read high", "procedure,_shortened": "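Vehicle-treated cultures served as the reference for growth inhibition in a yeast strain carrying DNA damage repair alterations exposed to each compound.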", "values": [
      {"smiles": "Cc1cccc(C(C)C)c1NC(=O)/C(Cc1c([N+](=O)[O-])cccc1[N+](=O)[O-])=N/NC(=O)CC#N", "growth inhibition": "4.8%"},
      {"smiles": "NC1CC(=O)C(CC2C(=O)CC(N)CC2=O)C(=O)C1", "note": "(stereo not given)", "growth inhibition": "-3.65%"},
      {"smiles": "CC(C)c1ccc(/C=C2\\CCC/C(=C\\c3ccc(C(C)C)cc3)C2=O)cc1", "growth inhibition": "-3.5%"},
      {"smiles": "COc1cc(OC)c(OC)cc1/C=C/c1cc[n+](C)c2ccccc12", "growth inhibition": "8.05%"},
      {"smiles": "O=C(NO)c1c(F)c(F)c(C(=O)NO)c(F)c1F", "growth inhibition": "2.1%"},
      {"smiles": "COc1cc(/C=N/N=C(\\N)NO)cc(Cl)c1O", "growth inhibition": "-36.1%"},
      {"smiles": "[N-]=[N+]=NC(=O)c1cccc2c1Cc1ccccc1-2", "growth inhibition": "-0.4%"},
      {"smiles": "O=[S@]1Nc2cc(N=Nc3ccccc3)ccc2S1", "growth inhibition": "-12.1%"},
      {"smiles": "Nc1ccc2c(c1)Cc1c-2cc(Br)c(N)c1Br", "growth inhibition": "-6.75%"},
      {"smiles": "N#C/C(=C\\c1ccccn1)c1ccc(Cl)cc1", "growth inhibition": "53.7%"},
      {"smiles": "CC1(C)C2CCC(I)(C2)C1I", "note": "(stereo not given)", "growth inhibition": "10.3%"},
      {"smiles": "CC1=Nc2ccccc2NC2(C1)C(C1COC(C)(C)O1)OC1OC(C)(C)OC12", "note": "(stereo not given)", "growth inhibition": "17.9%"},
      {"smiles": "COc1ccccc1NC(=O)C1=C(C)NC(C)=C(C(=O)Nc2ccccc2OC)C1c1c(Cl)cccc1Cl", "growth inhibition": "26.6%"},
      {"smiles": "CN(C)CCOC(=O)COc1ccc(Cl)cc1", "growth inhibition": "21.4%"},
      {"smiles": "Cc1ccc(C(C)(O)C2CC2)cc1", "note": "(stereo not given)", "growth inhibition": "18.1%"},
      {"smiles": "CCCCCCCCCCCCCCCCCCCOc1ccc(OCCCCCCCCCC)cc1", "growth inhibition": "7.15%"},
      {"smiles": "COC(C)C(NC=O)C(=O)O", "note": "(stereo not given)", "growth inhibition": "1.9%"},
      {"smiles": "Nc1cc(Cl)c(I)c(Cl)c1", "growth inhibition": "14.4%"},
      {"smiles": "O=C1N=C2SC(=S)NC(=S)N2NC12c1ccccc1-c1ccccc12", "growth inhibition": "19.6%"},
      {"smiles": "CC1C(=O)CCC2C1(C)CCC1C2(C)CCC2(C)C3CC(C)(C)CCC3(C)CCC12C", "note": "(stereo not given)", "growth inhibition": "16.8%"},
      {"smiles": "O=C(/C=C/c1ccc(Cl)c(Cl)c1)c1ccc2ccccc2c1", "growth inhibition": "20.2%"},
      {"smiles": "CC(=O)CC(=O)CC(C)C.CC(=O)CC(=O)CC(C)C.[Cu]", "growth inhibition": "37.7%"},
      {"smiles": "C/C=C1\\CN2CCc3c([nH]c4ccccc34)C2C=C1CCO", "note": "(stereo not given)", "growth inhibition": "-43.7%"},
      {"smiles": "C=CCCCC(C#N)c1ccc2c(c1)OCO2", "note": "(stereo not given)", "growth inhibition": "-15.2%"},
      {"smiles": "C[N+](C)(C)C1CC([N+](C)(C)C)C2c3ccccc3C21", "note": "(stereo not given)", "growth inhibition": "3.9%"},
      {"smiles": "COc1cc(C(=O)O)cc(O)c1OC", "growth inhibition": "8.45%"},
      {"smiles": "CC(O)CN(CC(C)O)c1ccc2c(c1)Cc1ccccc1-2", "note": "(stereo not given)", "growth inhibition": "-4.6%"},
      {"smiles": "CCCNS(C)(=O)=O", "growth inhibition": "3.6%"},
      {"smiles": "CC1(c2ccncc2)NC(=O)NC1=O", "note": "(stereo not given)", "growth inhibition": "18.6%"},
      {"smiles": "CC1=C(C)CC2(CC1)C(=O)C1(CCC(C)=C(C)C1)C2=O", "note": "(stereo not given)", "growth inhibition": "15.6%"},
      {"smiles": "CC1CCOCO1", "note": "(stereo not given)", "growth inhibition": "-9.2%"},
      {"smiles": "O=C(Nc1ccccc1)C1CC2C=CC1C2", "note": "(stereo not given)", "growth inhibition": "1.55%"},
      {"smiles": "CC1(C)OCC2OC(n3cnc4c(N)nc(Cl)nc43)C(OS(C)(=O)=O)C2O1", "note": "(stereo not given)", "growth inhibition": "30%"},
      {"smiles": "CC1(C)CC[C@]2(C(=O)O)[C@H](O)C[C@]3(C)C(=CC[C@@H]4[C@@]5(C)CC[C@H](OC6OC(C(=O)O)C(O)C(O)C6O)C(C)(C)[C@@H]5CC[C@]43C)[C@@H]2C1", "note": "(stereo not given in full)", "growth inhibition": "93.7% (active)"},
      {"smiles": "O=C(NO)/C(CC(=O)c1ccc(O)cc1)=N\\O", "growth inhibition": "4.7%"},
      {"smiles": "N#CC(C#N)=CNC(=S)Nc1ccc(Cl)c(Cl)c1", "growth inhibition": "62.5%"},
      {"smiles": "CC(NC(=O)C(N)CC(=O)O)C(=O)OC12CC3CC(CC(C3)C1)C2", "note": "(stereo not given)", "growth inhibition": "-10.8%"},
      {"smiles": "CCOC(=O)C(CC(Nc1ccccc1)(c1ccccc1)c1ccccc1)c1ccccc1", "note": "(stereo not given)", "growth inhibition": "-0.65%"},
      {"smiles": "Cc1cc(N(CCC#N)CCC#N)ccc1/C=C1N=C(/C=C\\c2ccccc2)OC\\1=O", "growth inhibition": "5.3%"},
      {"smiles": "COc1ccc(OC)c(NC(=O)CCCC(=O)C(C#N)c2ccccc2C)c1", "note": "(stereo not given)", "growth inhibition": "2.05%"}
    ]}
  ]
}
